Common to all, as to experiment: NCI-60 one-dose screen, 48 h (100 = growth as untreated, 0 = no growth, -100 = all killed)
The test system of experiment [1] is SK-MEL-2 melanoma. As to conditions: 10 µM unless noted.
Experiment [2] deals with EKVX NSCLC. As to conditions: 10 µM unless noted.
The test system of experiment [3] is SN12C renal. As to conditions: 10 µM unless noted.
Experiment [4] concerns TK-10 renal. To be noted: 10 µM unless noted.
For experiment [5], the system named is ACHN renal. As to conditions: 10 µM unless noted.
The test system of experiment [6] is CAKI-1 renal. To be noted: 10 µM.
The test system of experiment [7] is A498 renal. To be noted: 10 µM unless noted.
The test system of experiment [8] is CCRF-CEM leukemia. As to conditions: 10 µM unless noted.
The subject of experiment [9] is MOLT-4 leukemia. As to conditions: 10 µM unless noted.
The subject of experiment [10] is SR leukemia. To be noted: 10 µM unless noted.
The subject of experiment [11] is OVCAR-8 ovarian. To be noted: 10 µM unless noted.
In experiment [12] the test system is OVCAR-5 ovarian. As to conditions: 10 µM unless noted.
For experiment [13], the system named is OVCAR-4 ovarian. To be noted: 10 µM unless noted.
In experiment [14] the test system is SK-OV-3 ovarian. As to conditions: 10 µM unless noted.
The test system of experiment [15] is IGROV1 ovarian. To be noted: 10 µM unless noted.
Experiment [16] relates to OVCAR-3 ovarian. To be noted: 10 µM unless noted.
The test system of experiment [17] is HS 578T breast. To be noted: 10 µM unless noted.
The test system of experiment [18] is NCI/ADR-RES ovarian. As to conditions: 10 µM unless noted.
The test system of experiment [19] is UO-31 renal. As to conditions: 10 µM unless noted.
In experiment [20] the test system is RPMI-8226 leukemia. As to conditions: 10 µM unless noted.

This is part of a sample that, as a whole, favours compounds with a hit. Of some 83,000 tested, about 20% had one in any assay.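 Method: cells in 96-well plates; compound added at one concentration; 48 h incubation; percent growth measured; values under 10 scored active.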 Unmarked numbers belong to inactive results. The source made the active and inactive calls.

For `COc1cc(Nc2ncccc2C(=O)Nc2nc3ccc(F)cc3s2)cc(OC)c1OC`, the growth was 75.3% in experiment [1]; 22% in experiment [2]; 63.2% in [3]; 114% in [4]; 79.9% in [5]; 18.4% in experiment [6]. Moreover, the growth in experiment [7] was 62.2%; in [8], 29.7%; in experiment [9], 74.5%; in experiment [10], 104%; in experiment [11], 91.2%; in [12], 105%. Besides, the growth in experiment [13] is 5% (active); in [14] it was 91.7%; in [15], 74.5%; in experiment [16] it was 55.6%; in experiment [17], 72.8%; in experiment [18], 67.2%.
Take `COc1ccc(C(=O)NC(=O)Nc2ccc3c(c2)NC(=O)/C3=C\c2[nH]c(C)c(C(=O)O)c2C)c(F)c1`: the growth in experiment [1] was 55.3%; in [2], 94.4%; in [3] it was 57.9%; in experiment [19], 88.4%; in experiment [5], 55.2%; in [7], 64.8%. Also, the growth was 84.3% in experiment [8]; 86.2% in experiment [9]; 58.2% in experiment [10]; 6.29% (active) in [20]; 56.4% in [11]; 98.8% in [12]. The growth is 12% in experiment [13]; 74.1% in experiment [14]; 46.8% in [15]; 5.25% (active) in experiment [16]; 49.4% in experiment [17]; 74.1% in experiment [18].
On to `CCc1ccc(C2=C/C(=C/c3ccc(Cl)cc3)C(=O)N2CCc2ccc(S(N)(=O)=O)cc2)cc1`, for which the growth in experiment [1] was -12.5% (active); in [2], 29.7%; in experiment [3], 29%; in [19], 16.5%; in [5] it was 14.9%; in experiment [7], 33.1%. For the same compound, the growth in [8] was 15%; in [9] it was -1.62% (active); in experiment [10] it was 6.7% (active); in [20], 18.9%; in experiment [11], 21.5%; in [12], 47.2%. Also, the growth in experiment [13] was 32.1%; in experiment [15], 27.7%; in [16], 23.6%; in experiment [17], 62.6%; in experiment [18], 51.8%.
As to `CC(=O)N1N=C2N(Cc3ccccc3)C(=O)c3c(sc4c3CCCC4)N2C1c1cn(-c2ccccc2)nc1-c1ccc(Cl)cc1` (stereo unspecified), the growth in [1] was 98%; in [2] it was 87.9%; in experiment [3], 103%; in [4] it was 102%; in [5], 96.6%; in [6] it was 101%. The growth is 103% in experiment [7]; 92.4% in [8]; 86.3% in experiment [9]; 87.9% in experiment [20]; 100% in experiment [11]; 101% in [12]. Besides, the growth in experiment [13] is 115%; in experiment [14], 88%; in experiment [16] it was 101%; in experiment [17], 93%.
For the compound `CC(=O)c1ccc2c(c1)C1C=CCC1[C@H](c1cc3c(cc1Br)OCO3)N2` (stereo partly specified), the growth in experiment [1] was 16.1%; in experiment [2], 34.9%; in experiment [3], 43.5%; in experiment [4], 60.6%; in experiment [5] it was 38.6%; in experiment [6], 20.3%. The growth in experiment [7] is 13.5%; in [8] it was 4.69% (active); in [9] it was 7.5% (active); in experiment [20], 9.1% (active); in experiment [11], 16.8%; in [12] it was 34.7%. Also, the growth in experiment [13] is 56.1%; in experiment [14] it was 34.2%; in experiment [16], 8.44% (active); in experiment [17] it was 7.06% (active); in experiment [18] it was 10.8%.
`Nc1ncc(-c2ccc3ncnc(Nc4ccc(F)c(Cl)c4)c3c2)cn1`: the growth in experiment [1] was 95%; in experiment [2], 40.8%; in [3], 37.4%; in [19], 12%; in experiment [5], -74.2% (active); in [7] it was 23%. In addition, the growth is 80.4% in experiment [9]; -35.1% (active) in experiment [10]; 50% in [20]; 61.3% in [11]; 80.3% in [12]; -17.3% (active) in experiment [13]. The growth was 65.7% in experiment [14]; 1.68% (active) in experiment [15]; -57.4% (active) in experiment [16]; 34.6% in experiment [17]; 59.4% in [18].
Take `CC(C)(C)OC(=O)NCc1cccc(N=C=S)c1`: the growth in experiment [1] was 41.9%; in experiment [2] it was 71.6%; in experiment [3], 69.6%; in experiment [19] it was 49.2%; in experiment [5], 61.5%; in experiment [7] it was -11.6% (active). Also, the growth in experiment [8] is 3.13% (active); in experiment [9], -24.6% (active); in experiment [10], -4.27% (active); in experiment [20], -38.9% (active); in experiment [11] it was 64.4%; in experiment [12], 65.2%. In addition, the growth was 57.1% in experiment [13]; 88.2% in experiment [14]; 60.1% in experiment [16]; 66.1% in experiment [17]; 71.3% in experiment [18].
As to `COc1ccc2c(c1)C(=O)/C(=C/c1cccc(OCC(=O)c3ccccc3)c1)O2`, the growth in experiment [1] was 75.1%; in experiment [2], 82.1%; in [3], 32.9%; in experiment [4] it was 30.7%; in experiment [5], 45.1%; in [6], -98.1% (active). The growth is 117% in experiment [7]; -52.4% (active) in [9]; -49.6% (active) in [20]; -29.9% (active) in experiment [11]; 37.8% in experiment [12]; -55.1% (active) in experiment [13]. Besides, the growth in experiment [16] was -84.4% (active); in experiment [17] it was 52%; in experiment [18], 65.1%.
Regarding `Cn1cnc([N+](=O)[O-])c1N1c2ccncc2Sc2ccncc21`, the growth in experiment [1] was 94.2%; in experiment [2], 78.8%; in experiment [3], 113%; in experiment [4], 132%; in experiment [5], 75.8%; in experiment [6], 85.7%. In addition, the growth in experiment [7] is 93.1%; in [8] it was 94.7%; in experiment [9] it was 91.6%; in experiment [20], 85.8%; in [11], 83.4%; in experiment [12], 99.7%. The growth in experiment [13] was 179%; in experiment [14], 92.2%; in experiment [17], 98.2%; in experiment [18], 97.1%.

(Values after PubChem BioAssay (NCI).)
